Source: PubChem BioAssay (National Center for Advancing Translational Sciences (NCATS))
Compounds with a hit are over-represented: about 12% of the library has one in this group of screens.
PLK1 PBD inh – PLK1 (human) polo-box domain binding inhibition; 360,000 compounds, 2.8% hits; Plk1 PBD binding of FITC phosphopeptide, fluorescence polarization; P53350; Potency, µM, actives largely listed as inhibitors; also: series mostly up to about 57 µM; nearly all actives have a fitted effect of over 65% in size
Sfp inh – Sfp phosphopantetheinyl transferase inhibition; 310,000 compounds, 3.5% hits; Potency, µM, most hits filed as inhibitors; Biochemical Sfp PPTase activity, qHTS;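 also: the enzyme is Sfp with the accession as filed and its product quenches rhodamine fluorescence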
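Fluorescence-quenching assay with 15 nM Sfp, 5 uM rhodamine-CoA and 12.5 uM BHQ-2-labelled ybbR peptide in pH 7.6 Hepes/MgCl2 buffer. Enzyme was pre-incubated with compound for 15 min at room temperature. Rate was taken from the 30-min fluorescence change (525/598 nm).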
RORg inh – blocks mouse ROR gamma transcriptional activity; P51450; Drosophila S2 Gal4-RORgamma UAS-luciferase reporter, 20 h; Potency, µM (doses to about 53.6 µM), hits mostly inhibitors; 310,000 compounds, 5.4% hits; AID 2551; also: nearly all actives have a fitted effect of over 60% in size
Target sequence (P51450 whole entry, looked up, the tested form may be a part): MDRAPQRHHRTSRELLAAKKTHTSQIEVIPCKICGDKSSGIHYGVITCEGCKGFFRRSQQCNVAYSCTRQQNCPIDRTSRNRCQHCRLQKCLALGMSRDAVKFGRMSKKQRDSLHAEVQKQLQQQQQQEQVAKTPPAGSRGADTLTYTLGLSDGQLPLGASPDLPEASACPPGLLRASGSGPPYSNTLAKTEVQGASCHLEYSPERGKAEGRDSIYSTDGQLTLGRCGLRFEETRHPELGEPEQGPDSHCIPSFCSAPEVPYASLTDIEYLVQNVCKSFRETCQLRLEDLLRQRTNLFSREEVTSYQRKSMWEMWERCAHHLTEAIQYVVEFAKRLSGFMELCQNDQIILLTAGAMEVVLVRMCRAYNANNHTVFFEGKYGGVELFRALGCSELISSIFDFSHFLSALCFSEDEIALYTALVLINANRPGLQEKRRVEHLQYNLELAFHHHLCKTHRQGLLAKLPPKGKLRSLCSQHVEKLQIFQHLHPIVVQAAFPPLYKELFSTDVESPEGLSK
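Read-out: Photinus luciferase luminescence; inhibitors lower reporter signal. Insect Schneider cells with Gal4-ROR gamma fusion under metallothionein promoter, UAS reporter; 700 uM final copper sulfate induction, 20 hr, ambient temperature.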
Gal4-VP16 FLuc – Gal4-VP16 reporter inhibition counter-screen; Potency, µM (series often up to 53.6 µM), hits mostly inhibitors; 310,000 compounds, 3.5% hits; Drosophila S2 Gal4-VP16 UAS-luciferase, luminescence, 20 h;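 also: Gal4-VP16 expression switched on by copper sulfate through the metallothionein promoter; nearly all actives have a fitted effect of over 50% in size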
ALDH1A1 inh – ALDH1A1 (human) enzyme inhibition; P00352; Purified ALDH1A1, NADH fluorescence, propionaldehyde substrate; Potency, µM (titrated, usually from 75.3 µM), most hits filed as inhibitors; 220,000 compounds, 7.3% hits; AID 1030; active = well fitted inhibition curve with a large enough effect, not every such curve was filed as active; inconclusive = small, poorly fitted or top-dose-only effect, or another doubt; inactive = no such curve, though single readings can be large or run the other way
A number is an active result; [ ] = another dose, or the depositor's remark. Unless noted, calls follow the shape of the dose curve; as a rule, active = well fitted curve in the direction sought with a large enough effect; inconclusive = small, poorly fitted or top-dose-only effect, or another doubt; inactive = no such curve, though single readings can be large; an effect the other way counts as inactive or inconclusive.

How did Cc1cc(C)c(OCC(=O)Nc2ccc(S(=O)(=O)N3CCOCC3)cc2)c(C)c1 do in these assays?
PLK1 PBD inh: inactive; Sfp inh: inactive; RORg inh: 11µM; Gal4-VP16 FLuc: inconclusive

What do the screens show for `C=CCN1CC(C(=O)N(CCCN(C)C)C(=O)NCC)CC2c3cccc4[nH]cc(c34)CC21` (stereo not drawn)?
Sfp inh: inactive; RORg inh: inactive; Gal4-VP16 FLuc: inactive

What do the screens show for `N#CC1=C(c2ccccc2)/C(=C/c2ccccc2)OC1=O`?
PLK1 PBD inh: 1.1µM; Sfp inh: inconclusive; RORg inh: 3.5µM; Gal4-VP16 FLuc: 2.2µM; ALDH1A1 inh: inconclusive

Results for CC(=O)[C@H]1CC[C@H]2[C@@H]3C=CC4=CC(=O)CC[C@@]4(C)[C@H]3CC[C@]12C ?
Sfp inh: inactive; RORg inh: inactive[2.98 µM]; Gal4-VP16 FLuc: inactive; ALDH1A1 inh: inconclusive

Results for CCCCn1nnc(NC(=O)Cc2ccc(Cl)cc2)n1 ?
PLK1 PBD inh: inactive; Sfp inh: inactive; RORg inh: inconclusive; Gal4-VP16 FLuc: inactive; ALDH1A1 inh: inactive

Results for C=CC1C(N2CCOCC2)C(C)(C)S1(=O)=O (stereo not drawn) ?
PLK1 PBD inh: 9.5µM; Sfp inh: inactive; RORg inh: inactive[10 µM]; Gal4-VP16 FLuc: inactive; ALDH1A1 inh: inactive

What do the screens show for `CC(C)(C)NS(=O)(=O)c1ccc(OCC(=O)Nc2ccc3c(c2)OCCO3)cc1`?
PLK1 PBD inh: inactive; Sfp inh: inactive; RORg inh: inactive; Gal4-VP16 FLuc: inactive; ALDH1A1 inh: 1.8µM

How did COc1ccc(C2c3sc(=O)[nH]c3SCC2C(N)=O)cc1 (stereo not drawn) do in these assays?
PLK1 PBD inh: inactive; Sfp inh: inactive; RORg inh: inactive; Gal4-VP16 FLuc: inactive

Results for CC1(C)CC(=O)C(C(C2=C(O)CC(C)(C)CC2=O)c2ccc(O)c([N+](=O)[O-])c2)=C(O)C1 ?
PLK1 PBD inh: 4.7µM; Sfp inh: 20µM; RORg inh: inactive; Gal4-VP16 FLuc: inactive; ALDH1A1 inh: inconclusive

How did O=C1CCC/C1=c1\s/c(=C\c2cccnc2)c(=O)n1-c1ccccc1 do in these assays?
PLK1 PBD inh: inactive; Sfp inh: inactive; RORg inh: inactive; Gal4-VP16 FLuc: inactive; ALDH1A1 inh: 6.3µM

What do the screens show for `COC(=O)C/C=C\[C@@H](C)[C@@H](/C=N\OC[C@@H](O)[C@H]1O[C@H]2OC(C)(C)O[C@H]2[C@@H]1O)NS(=O)(=O)c1ccc(C)cc1`?
Sfp inh: inactive; RORg inh: inactive[10 µM]; Gal4-VP16 FLuc: inactive[10 µM]; ALDH1A1 inh: inactive[13.5 µM]

How did CCN=C(Nc1ccc2c(c1)OCO2)SC1CC(=O)N(c2ccc(OC)cc2)C1=O (stereo not drawn) do in these assays?
PLK1 PBD inh: inactive; Sfp inh: inactive; RORg inh: inactive; Gal4-VP16 FLuc: inactive; ALDH1A1 inh: inconclusive

Results for COc1cc2c(cc1OC)CN(C(=O)c1cccc([N+](=O)[O-])c1)CC2 ?
PLK1 PBD inh: 27µM; Sfp inh: inactive; RORg inh: inactive; Gal4-VP16 FLuc: inactive

Results for CCc1cc(C(C)=O)c(O)cc1OCCCCCC(C)(C)c1nn[nH]n1 ?
Sfp inh: inactive; RORg inh: inactive; Gal4-VP16 FLuc: inactive; ALDH1A1 inh: inconclusive

How did COc1cc(Cl)c(C)cc1NC(=O)COC(=O)c1cc[n+]([O-])cc1 do in these assays?
PLK1 PBD inh: inactive; Sfp inh: inactive; RORg inh: inconclusive; Gal4-VP16 FLuc: inactive; ALDH1A1 inh: 16µM

Results for CCOc1ccc(N2C(=O)/C(=C/c3cccs3)N(C)C2=S)cc1 ?
PLK1 PBD inh: inactive; Sfp inh: inactive; RORg inh: inactive; Gal4-VP16 FLuc: inactive; ALDH1A1 inh: inactive

How did CCC(C)C(=O)Nc1nc(C)c(-c2csc(Nc3ccc(Cl)cc3)n2)s1 (stereo not drawn) do in these assays?
PLK1 PBD inh: inactive; Sfp inh: inactive; RORg inh: inactive; Gal4-VP16 FLuc: 10µM; ALDH1A1 inh: 22.4µM

What do the screens show for `COc1cccc(C2=Nn3c(nnc3-c3ccc(OC)cc3OC)SC2)c1`?
Sfp inh: inactive; RORg inh: inactive; Gal4-VP16 FLuc: inactive

How did O=C(NCC1CCCO1)C(c1cccs1)N(Cc1cccs1)C(=O)Cn1nnc(-c2cccs2)n1 (stereo not drawn) do in these assays?
PLK1 PBD inh: inactive; Sfp inh: inactive; RORg inh: inactive; Gal4-VP16 FLuc: inactive; ALDH1A1 inh: 8.9µM

Results for CCOC(=O)C1=NN(C(=O)Cc2ccccc2)C(O)(c2ccc(Cl)cc2)C1 (stereo not drawn) ?
PLK1 PBD inh: inactive; Sfp inh: inactive; RORg inh: 5.6µM; Gal4-VP16 FLuc: 10µM; ALDH1A1 inh: inconclusive

Results for Cc1ccc2nsnc2c1NC(=O)c1ccc(-c2cc(Cl)ccc2Cl)o1 ?
PLK1 PBD inh: inactive; Sfp inh: 28µM; RORg inh: inconclusive; Gal4-VP16 FLuc: inconclusive; ALDH1A1 inh: inconclusive

Results for Cc1cc(OCC(=O)NCc2cccnc2)ccc1[N+](=O)[O-] ?
PLK1 PBD inh: inactive; Sfp inh: inactive; RORg inh: inactive; Gal4-VP16 FLuc: inactive; ALDH1A1 inh: inactive

Results for O=[N+]([O-])c1ccc(N=Cc2ccc(Br)c([N+](=O)[O-])c2)cc1 ?
PLK1 PBD inh: inconclusive; Sfp inh: inactive; RORg inh: inactive; Gal4-VP16 FLuc: inactive; ALDH1A1 inh: 7.9µM

What do the screens show for `CC(c1ccccc1)n1c(-c2ccccc2F)n[nH]c1=S` (stereo not drawn)?
PLK1 PBD inh: inactive; Sfp inh: inactive; RORg inh: 7.1µM; Gal4-VP16 FLuc: 6.3µM

Results for COc1cccc(-c2nc(NC3CCNCC3)c3ccccc3n2)c1 ?
Sfp inh: inactive; RORg inh: inactive; Gal4-VP16 FLuc: inactive; ALDH1A1 inh: 32µM

How did Clc1ccccc1C=NNc1ccccn1 do in these assays?
PLK1 PBD inh: inactive

How did Cc1cc(C)c(CN2CCN(C(=O)CC[C@H]3O[C@@H](n4ccc(=O)[nH]c4=O)[C@H](O)[C@@H]3O)CC2)c(C)c1 do in these assays?
PLK1 PBD inh: inactive

What do the screens show for `CCCN1C=CC(=C2C(=O)c3ccccc3C2=O)C=C1`?
PLK1 PBD inh: inactive; Sfp inh: inactive; RORg inh: 1.12µM; Gal4-VP16 FLuc: 0.251µM; ALDH1A1 inh: 14.1µM

Results for COc1ccc(-c2nc3cnc(N(C)C)nc3n(CCC#N)c2=O)cc1 ?
Sfp inh: inactive; RORg inh: inactive; Gal4-VP16 FLuc: inactive; ALDH1A1 inh: inconclusive

What do the screens show for `O=S(=O)(c1ccc(N2CCC(c3ccc(Cl)cc3)=N2)cc1)N(CCO)CCO`?
PLK1 PBD inh: 30µM; Sfp inh: inconclusive; RORg inh: inactive; Gal4-VP16 FLuc: inactive; ALDH1A1 inh: inconclusive

Results for Cc1ncc(C[n+]2csc(CCOP(=O)(O)OP(=O)(O)O)c2C)c(N)n1 ?
Sfp inh: inactive; RORg inh: inactive; Gal4-VP16 FLuc: inactive

What do the screens show for `O=C(c1cc(Cl)ccc1Cl)N1CCc2ccccc21`?
PLK1 PBD inh: 27µM; Sfp inh: inactive; RORg inh: inconclusive; Gal4-VP16 FLuc: inactive

Results for CCCC(C)NC(=O)c1cccc(Oc2ccccc2)c1 (stereo not drawn) ?
PLK1 PBD inh: inactive; Sfp inh: inactive; RORg inh: 35µM; Gal4-VP16 FLuc: inactive; ALDH1A1 inh: inconclusive
